Measured values as given in PubChem BioAssay (NCATS).
Inconclusive results are not listed. Entries that show only a call come without a potency. Activity calls are given as the source filed them. Unless noted, calls come from the whole dose curve; as a rule, active = well fitted activation curve with a large enough effect; inconclusive = small, poorly fitted or top-dose-only effect; inactive = no such curve, though single readings can be large or run the other way.

Target: Parathyroid hormone/parathyroid hormone-related peptide receptor (Homo sapiens) (UniProt Q03431)
Assay: qHTS for PTHR1 Agonists: Optimization Screen against the NCGC LOPAC library (AID 1347079);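 note: GloSensor cAMP luminescence in HEK-293 GP2 cells expressing human PTHR1 with IBMX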
Conditions: HEK293 GP2 PTHR1 GloSensor cAMP luminescence, 1 h; series mostly up to 57.1 µM
How it was run: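 Compounds were tested across a qHTS titration. PTHR1-expressing GP2 cells report cAMP rises via GloSensor luminescence after 1 hr compound exposure at 37C with IBMX present.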

Chain of Parathyroid hormone/parathyroid hormone-related peptide receptor (Homo sapiens) (Q03431 whole entry, looked up): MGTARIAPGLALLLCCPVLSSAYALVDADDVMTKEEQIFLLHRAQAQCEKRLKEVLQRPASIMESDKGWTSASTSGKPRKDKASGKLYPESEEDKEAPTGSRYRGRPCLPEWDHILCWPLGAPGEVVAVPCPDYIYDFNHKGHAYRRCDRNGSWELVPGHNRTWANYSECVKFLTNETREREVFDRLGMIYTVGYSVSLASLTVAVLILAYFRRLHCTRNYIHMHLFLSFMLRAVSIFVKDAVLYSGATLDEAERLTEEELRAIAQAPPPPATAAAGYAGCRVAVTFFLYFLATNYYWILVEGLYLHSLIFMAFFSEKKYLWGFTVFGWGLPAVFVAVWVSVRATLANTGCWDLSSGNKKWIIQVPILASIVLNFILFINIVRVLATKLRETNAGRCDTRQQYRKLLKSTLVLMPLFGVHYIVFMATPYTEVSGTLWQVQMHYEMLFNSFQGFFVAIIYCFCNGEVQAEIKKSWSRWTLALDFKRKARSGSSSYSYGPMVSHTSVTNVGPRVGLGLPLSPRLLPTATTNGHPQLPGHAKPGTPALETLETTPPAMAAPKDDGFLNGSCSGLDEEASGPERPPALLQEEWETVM

Compound | outcome
COC(=O)C1=CCCN(C)C1 | inactive
COc1ccc(C(=O)N2CCCC2=O)cc1 | inactive
NC(=O)CN1CCCC1=O | inactive
O=C(O)c1nn(Cc2ccc(Cl)cc2Cl)c2ccccc12 | inactive

System: not listed separately
Assay: qHTS for Inhibitors of the Functional Ribonucleoprotein Complex (vRNP) of Lassa (LASV) Arenavirus: LASV Primary Screen - GLuc reporter signal (AID 1347082; calls by dose curve; tested in HEK293 reporter line; note: nearly all actives have a fitted effect of over 60% in size)
Conditions: LASV minigenome vRNP, Gaussia luciferase reporter; series mostly up to 57.5 µM

Compound | Potency
C[C@@H](C1=C(CCN(C)C)Cc2ccccc21)c1ccccn1 | inactive
CN1CCCC(CC2c3ccccc3Sc3ccccc32)C1 (configuration not stated) | inactive
COC(=O)C1=CCCN(C)C1 | inactive
CC(=C(CCOC(=O)C(C)C)SSC(CCOC(=O)C(C)C)=C(C)N(C=O)Cc1cnc(C)nc1N)N(C=O)Cc1cnc(C)nc1N | inactive
O=C(O)C(Cc1cc(I)c(O)c(I)c1)c1ccccc1 (configuration not stated) | inactive
COC(=O)Nc1nc2ccc(Sc3ccccc3)cc2[nH]1 | inactive
Nc1nc2ccccc2n1Cc1ccc(F)cc1 | inactive
COC(=O)[C@H]1[C@H]2C[C@@H]3c4[nH]c5cc(OC)ccc5c4CCN3C[C@H]2C[C@@H](OC(=O)/C=C/c2ccc(O)c(OC)c2)[C@@H]1OC | inactive
CCNC(=O)N1CCN(CCCC(c2ccc(F)cc2)c2ccc(F)cc2)CC1 | inactive
CC(C(O)c1ccccc1)N(C)CCOC(c1ccccc1)c1ccccc1 (configuration not stated) | inactive
CCN(CC)CCCC(C)Nc1c2ccc(Cl)cc2nc2ccc(OC)cc12 (configuration not stated) | inactive
Cc1ccc2c(Br)cc(Br)c(O)c2n1 | inactive
NC(=O)C1(N2CCCCC2)CCN(CCCN2c3ccccc3CCc3ccc(Cl)cc32)CC1 | inactive
COCCOC(=O)C1=C(C)NC(C)=C(C(=O)OC/C=C/c2ccccc2)C1c1cccc([N+](=O)[O-])c1 (configuration not stated) | inactive
COC(=O)C1=C(C)NC(C)=C(C(=O)OC(C)(C)CN(C)CCC(c2ccccc2)c2ccccc2)C1c1cccc([N+](=O)[O-])c1 (configuration not stated) | inactive
Oc1c(Cl)cc(Cl)cc1Sc1cc(Cl)cc(Cl)c1O | inactive
COc1ccc(C(=O)N2CCCC2=O)cc1 | inactive
CCOC(=O)C1=C(C)NC(C)=C(C(=O)OCC)C1c1ccccc1/C=C/C(=O)OC(C)(C)C | inactive
CN(C)[C@@H]1C(=O)C(C(=O)NCN2CCCC2)=C(O)[C@@]2(O)C(=O)C3=C(O)c4c(O)cccc4[C@@](C)(O)C3C[C@@H]12 (some centres not stated) | inactive
O=C(Nc1ncc([N+](=O)[O-])s1)c1cccs1 | inactive

Compound | Potency
CC(=O)Oc1ccc(C2(c3ccc(OC(C)=O)cc3)Oc3ccccc3NC2=O)cc1 | inactive
COc1ccc(/C=C/C(=O)c2ccc(OC)cc2OC)cc1 | inactive
Cc1nc2n(c(=O)c1CCN1CCC(C(=O)c3ccc(F)cc3)CC1)CCS2 | inactive
COc1cccc2c1C(=O)c1c(O)c3c(c(O)c1C2=O)C[C@@](O)(C(=O)CO)C[C@@H]3O[C@H]1C[C@H](N)[C@H](O[C@@H]2CCCCO2)[C@H](C)O1 | inactive
CC(C)=CCNc1ncnc2c1ncn2[C@@H]1O[C@H](CO)[C@@H](O)[C@H]1O | inactive
c1ccc(-c2ccc(C(c3ccccc3)n3ccnc3)cc2)cc1 (configuration not stated) | inactive
COc1ccc([C@@H]2Sc3ccccc3NC(=O)[C@@H]2O)cc1 | inactive
C=CCNc1nc(NCC=C)nc(N2CCN(C(c3ccc(F)cc3)c3ccc(F)cc3)CC2)n1 | inactive
OC[C@H]1O[C@@H](n2cnc3c(=S)nc[nH]c32)[C@H](O)[C@@H]1O | inactive
NC(=O)CN1CCCC1=O | inactive
CCOc1ccc(Cc2nccc3cc(OCC)c(OCC)cc23)cc1OCC | inactive
CCN(CC)CCOc1ccc2c(c1)C(=O)c1cc(OCCN(CC)CC)ccc1-2 | inactive
O=C(O)c1nn(Cc2ccc(Cl)cc2Cl)c2ccccc12 | inactive
Cc1nnc2n1-c1sc(CCc3ccc(CC(C)C)cc3)cc1C(c1ccccc1Cl)=NC2C (configuration not stated) | inactive
CCCCOc1cc(C(=O)NCCN(CC)CC)c2ccccc2n1 | inactive
Cc1c(C(=O)NN2CCCCC2)nn(-c2ccc(Cl)cc2Cl)c1-c1ccc(Cl)cc1 | inactive
CCCCC(CC)COC(=O)C(C#N)=C(c1ccccc1)c1ccccc1 (configuration not stated) | inactive
CCN(CC)CCNc1ccc(CO)c2sc3ccccc3c(=O)c12 | inactive
CCCCc1ccc2nc(NC(=O)OC)[nH]c2c1 | inactive

System: not listed separately
Assay: qHTS for Inhibitors of the Functional Ribonucleoprotein Complex (vRNP) of Lassa (LASV) Arenavirus: Viability assay - alamar blue signal for LASV Primary Screen (AID 1347083; calls by dose curve; tested in HEK293 reporter line; note: nearly all actives have a fitted effect of over 80% in size; note: potency is the fitted concentration of half-maximal effect)
Conditions: cell viability, alamar blue fluorescence (LASV minigenome counter-screen); series mostly up to 57.5 µM

Compound | Potency
C[C@@H](C1=C(CCN(C)C)Cc2ccccc21)c1ccccn1 | inactive
COC(=O)C1=CCCN(C)C1 | inactive
CC(=C(CCOC(=O)C(C)C)SSC(CCOC(=O)C(C)C)=C(C)N(C=O)Cc1cnc(C)nc1N)N(C=O)Cc1cnc(C)nc1N | inactive
COC(=O)Nc1nc2ccc(Sc3ccccc3)cc2[nH]1 | 5.44 µM (active)
Nc1nc2ccccc2n1Cc1ccc(F)cc1 | inactive
CCNC(=O)N1CCN(CCCC(c2ccc(F)cc2)c2ccc(F)cc2)CC1 | inactive
COCCOC(=O)C1=C(C)NC(C)=C(C(=O)OC/C=C/c2ccccc2)C1c1cccc([N+](=O)[O-])c1 (configuration not stated) | inactive
COC(=O)C1=C(C)NC(C)=C(C(=O)OC(C)(C)CN(C)CCC(c2ccccc2)c2ccccc2)C1c1cccc([N+](=O)[O-])c1 (configuration not stated) | inactive
Oc1c(Cl)cc(Cl)cc1Sc1cc(Cl)cc(Cl)c1O | inactive
COc1ccc(C(=O)N2CCCC2=O)cc1 | inactive
CCOC(=O)C1=C(C)NC(C)=C(C(=O)OCC)C1c1ccccc1/C=C/C(=O)OC(C)(C)C | inactive
CN(C)[C@@H]1C(=O)C(C(=O)NCN2CCCC2)=C(O)[C@@]2(O)C(=O)C3=C(O)c4c(O)cccc4[C@@](C)(O)C3C[C@@H]12 (some centres not stated) | inactive
O=C(Nc1ncc([N+](=O)[O-])s1)c1cccs1 | inactive
COc1ccc(/C=C/C(=O)c2ccc(OC)cc2OC)cc1 | inactive
Cc1nc2n(c(=O)c1CCN1CCC(C(=O)c3ccc(F)cc3)CC1)CCS2 | inactive
c1ccc(-c2ccc(C(c3ccccc3)n3ccnc3)cc2)cc1 (configuration not stated) | inactive
C=CCNc1nc(NCC=C)nc(N2CCN(C(c3ccc(F)cc3)c3ccc(F)cc3)CC2)n1 | inactive
NC(=O)CN1CCCC1=O | inactive
CCOc1ccc(Cc2nccc3cc(OCC)c(OCC)cc23)cc1OCC | inactive
O=C(O)c1nn(Cc2ccc(Cl)cc2Cl)c2ccccc12 | inactive
Cc1nnc2n1-c1sc(CCc3ccc(CC(C)C)cc3)cc1C(c1ccccc1Cl)=NC2C (configuration not stated) | inactive
CCCCOc1cc(C(=O)NCCN(CC)CC)c2ccccc2n1 | inactive
Cc1c(C(=O)NN2CCCCC2)nn(-c2ccc(Cl)cc2Cl)c1-c1ccc(Cl)cc1 | inactive
CCCCc1ccc2nc(NC(=O)OC)[nH]c2c1 | 0.0685 µM (active)
